Pol eta inh-1: qHTS for Inhibitors of Polymerase Eta; actives 1.2% (n = 390,000); Potency, µM (highest dose often 114 µM), most hits filed as inhibitors; recombinant Pol eta, fluorescent DNA replication assay; DNA polymerase eta (Homo sapiens), Q9Y253; AID 588591, 2011
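Pol eta (10 nM) was preincubated with compounds for 15 min at room temperature, after which fluorescent replication substrate (50 nM final) was added to start the reaction. Fluorescence was read kinetically at 0 and 10 min.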
POLB inh: qHTS Assay for Inhibitors of DNA Polymerase Beta | AID 485314, 2010 | Potency, µM (highest dose often 114 µM), hits mostly inhibitors | actives 1.3% (n = 340,000) | P06746 | Pol beta primer extension/strand displacement, fluorescence kinetic
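Reaction started by 50 nM substrate onto compound-treated Pol beta (10 nM, 15 min preincubation, room temperature); plates read at 0 min and 10 min. Normalized concentration-effect data fitted by four-parameter Hill equation.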
Pol iota inh: qHTS for Inhibitors of Polymerase Iota; Pol iota fluorescent replication assay, 10 min; actives 1% (n = 390,000); Potency, µM (top dose mostly 115 µM), actives largely listed as inhibitors; DNA polymerase iota (Homo sapiens), Q9UNA4
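Fluorescent replication assay read twice, at 0 min and 10 min after adding 50 nM (final) substrate. Enzyme (10 nM) and compounds were first incubated 15 min at room temperature; enzyme-free buffer wells were negative controls.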
WRN helicase inh: qHTS for Inhibitors of WRN Helicase; WRN helicase unwinding, fluorescent forked duplex, kinetic; Potency, µM (highest dose often 114 µM), most hits filed as inhibitors; Bifunctional 3'-5' exonuclease/ATP-dependent helicase WRN (Homo sapiens), Q14191; actives 0.46% (n = 360,000); AID 651768, 2012; note: nearly all actives have a fitted effect of over 55% in size
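Fluorescence dequenching readout, ex 525 nm/em 598 nm, kinetic mode: forked duplex DNA (100 nM final) with adjacent fluorophore and quencher unwound by WRN (20 nM final) with 2 mM ATP. Compound preincubation 15 min, room temperature.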
Pol kappa inh-1: qHTS for Inhibitors of Polymerase Kappa | AID 588579, 2011 | actives 0.53% (n = 400,000) | Potency, µM (highest dose often 107 µM), usual class: inhibitors | purified Pol kappa, fluorescent DNA synthesis assay, 10 min
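50 nM final substrate added after 15 min RT preincubation of 10 nM Pol kappa with compound; fluorescence read at 0 and 10 min.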
PI5P4Ka inh: qHTS for Inhibitors of phosphatidylinositol 5-phosphate 4-kinase (PI5P4K). Phosphatidylinositol 5-phosphate 4-kinase type-2 alpha (Homo sapiens), P48426. actives 1.2% (n = 330,000). PI5P4Kalpha enzyme, ADP-Glo luminescence, 60 min; active compounds read low. max response, %; active = max response of -50% or lower; inconclusive = between -30% and -50%; inactive = -30% or higher; note: value at the top dose of about 77 µM
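Reactions run in 0.038 M HEPES pH 7.4, 0.28 mM EGTA, 0.1% CHAPS and 5% DMSO, with PI5P4Kalpha, substrate, compound and 5 microM ATP final, one hour at room temperature. Readout is ADP-Glo luminescence.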
GALK inh confirm: Confirmation Assay for Inhibitors of Human Galactokinase (GALK); shares compounds with Pol eta inh-1; purified GALK, Kinase-Glo ATP depletion luminescence; Potency, µM (titrated, usually from 115 µM), actives largely listed as inhibitors; actives 70% (n = 150)
Redox cycling: Confirmatory Assay for Inhibitors of Human Galactokinase (GALK): Phenol-HRP redox assay counterscreen. actives 40% (n = 150). Potency, µM (highest dose often 115 µM), most hits filed as inhibitors. Phenol red-HRP H2O2 redox cycling, absorbance 600 nm. shares compounds with Pol eta inh-1
HEK293 tox: Secondary Assay for Inhibitors of Human Galactokinase (GALK): HEK-293 Cell Viability Assay; shares compounds with Pol eta inh-1; HEK-293 viability, ATP luminescence (CellTiter-Glo), 24/48 h; Potency, µM (top dose mostly 46.1 µM), hits mostly inhibitors; actives 10% (n = 170); AID 2547, 2010
Pol kappa inh-2: qHTS for Inhibitors of Polymerase Kappa: Confirmatory Assay for Cherry-picked Compounds; shares compounds with Pol eta inh-1; purified Pol-kappa, fluorescent strand-displacement substrate; Potency, µM, most hits filed as inhibitors; actives 76% (n = 920); AID 720501, 2013
Pol eta inh-2: qHTS for Inhibitors of Polymerase Eta: Confirmatory Assay for Cherry-picked Compounds; shares compounds with Pol eta inh-1; Pol eta primer extension, TAMRA/BHQ fluorescence, 10 min; Potency, µM, actives largely listed as inhibitors; actives 64% (n = 2,600)
Large screens that a line does not name were inactive (follow-up assays come after a bar, where shown). The list is not random: actives were taken first. Their share in the collection is about 2.8%. Unless noted, calls come from the whole dose curve; as a rule, active = well fitted curve in the direction sought with a large enough effect; inconclusive = small, poorly fitted or top-dose-only effect, or another doubt; inactive = no such curve, though single readings can be large; an effect the other way counts as inactive or inconclusive.

CCc1nc2ccc(C(=O)NCCN3CCNC3=O)cn2c1N(CC)CCOC	none (no result: Pol eta inh-1, POLB inh, Pol iota inh, Pol kappa inh-1)
O=C(COc1ccc([N+](=O)[O-])cc1)Nc1nnc(-c2cccnc2)s1	Pol eta inh-1 40µM, POLB inh 16µM, Pol iota inh 18µM, Pol kappa inh-1 inconclusive, PI5P4Ka inh -66 | Pol kappa inh-2 47 | Pol eta inh-2 inconclusive
Cc1ccc2nc3c(cc2c1)c(C)nn3-c1ccccc1	none
CCC(CO)Oc1cc(NC(=O)c2ccc(F)cc2)c2ncn(C(C)C)c2c1 (stereo unspecified)	none (no result: POLB inh)
NC(=O)COC(=O)c1ccc(S(=O)(=O)NCc2ccco2)cc1	Pol eta inh-1 35.5µM, POLB inh inconclusive, Pol iota inh 14.1µM, Pol kappa inh-1 inconclusive | Pol eta inh-2 inconclusive
COc1ccccc1NC(=O)C(=N\O)/C(C)=N/O	Pol eta inh-1 14µM, POLB inh 45µM, Pol iota inh inconclusive, Pol kappa inh-1 inconclusive | Pol eta inh-2 85
COc1cc(C(=O)O)cc(OC)c1OCc1cc(C(=O)O)oc1C	Pol eta inh-1 3.16µM, POLB inh 17.8µM, Pol iota inh inconclusive | Pol kappa inh-2 42.3 | Pol eta inh-2 47.8
N#CCC(=O)Nc1ccc(C(=O)OCC(=O)c2ccc3c(c2)OCO3)cc1	none (no result: POLB inh)
O=C1C2C(C(=O)N1/N=C/c1cc([N+](=O)[O-])ccc1O)C1C=CC2C12CC2 (stereo unspecified)	none (no result: PI5P4Ka inh)
CCOC(=O)c1cc(-c2ccc(/C=C3/C(=O)N(c4ccc(C(=O)O)cc4)N=C3C)o2)ccc1Cl	Pol eta inh-1 17.8µM, Pol iota inh 1.41µM, Pol kappa inh-1 inconclusive | GALK inh confirm 21.1µM | Redox cycling 11.9µM | HEK293 tox inactive
Cc1cc(C)cc(NC(=O)Nc2ccc(-n3ccc(C(F)(F)F)n3)cc2)c1	none
Cc1cc(O)ccc1-c1ccc2nncn2c1	none (no result: Pol eta inh-1, POLB inh, Pol iota inh, Pol kappa inh-1)
COc1cccc(OCCOc2ccc(/C=C3/SC(=S)NC3=O)cc2)c1	Pol eta inh-1 28.2µM, POLB inh 10µM, Pol iota inh inconclusive, WRN helicase inh inconclusive, PI5P4Ka inh -84.9 | Pol kappa inh-2 inconclusive | Pol eta inh-2 84.9
CCC1CCCCN1C(=O)c1c[nH]c2ccc(S(=O)(=O)Nc3cccc(OC)c3)cc2c1=O (stereo unspecified)	Pol eta inh-1 89µM, POLB inh inconclusive, Pol iota inh inconclusive (no result: WRN helicase inh, PI5P4Ka inh) | Pol eta inh-2 inconclusive
S=c1[nH]nc(Cc2sc(-c3ccccc3)nc2-c2ccccc2)o1	none | GALK inh confirm 33.5µM | Redox cycling inactive | HEK293 tox inactive
O=C(O)c1cccc(S(=O)(=O)Nc2ccc3[nH]c(=O)[nH]c3c2)c1	Pol iota inh inconclusive, PI5P4Ka inh inconclusive
COc1cc(NCCCCC(C)N)c2nccc(C)c2c1 (stereo unspecified)	none (no result: POLB inh, Pol iota inh, Pol kappa inh-1)
